# Measurements from PubChem BioAssay AID1159580 (chemical genetic matrix, 2015).
# Where “and” joins values, the source holds several entries; their conditions need not be identical. Identical values can stand only once. Among all 5,500 compounds or so, about 2,000 (36%) were called active. About 18% were inconclusive and are not listed. The list shows a part of the results. Values without a mark were called inactive. Cut-off read from the data, not from the text of the source: active = normalized growth mostly below about 0.91 (no sharp cut-off); inconclusive = no clear call, values can overlap the other calls; inactive = mostly above about 0.92.
# Test: chemical genetic growth profiling, strain panel (AID 1159580);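 note: tested at 20 µM; growth read once vehicle control cultures reached saturation at 30 °C; 1 = growth at the plate median or of vehicle wells; lower values mean less growth of the strain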
# Conditions: S. cerevisiae deletion strains, growth OD
smiles,measurement,setting,value
CC[n+]1c(-c2ccccc2)c2cc(N)ccc2c2ccc(N)cc21,normalized growth,"locus YAL013W, strain DEP1, active compounds read low",0.879 (active)
same,normalized growth,"locus YAL021C, strain ccr4, active compounds read low",0.918
same,normalized growth,"locus YAL026C, strain drs2, active compounds read low",0.966
same,normalized growth,"locus YAL030W, strain snc1, active compounds read low",0.971
same,normalized growth,"locus YBL061C, strain skt5, active compounds read low",0.974
same,normalized growth,"locus YBR009C, strain hhf1, active compounds read low",0.966
same,normalized growth,"locus YBR021W, strain FUR4, active compounds read low",1.06
same,normalized growth,"locus YBR023C, strain chs3, active compounds read low",0.979
same,normalized growth,"locus YBR171W, strain sec66, active compounds read low",0.977
same,normalized growth,"locus YBR229C, strain ROT2, active compounds read low",0.952
same,normalized growth,"locus YBR231C, strain swc5, active compounds read low",0.966
same,normalized growth,"locus YBR279W, strain paf1, active compounds read low",0.947
same,normalized growth,"locus YCL011C, strain gbp2, active compounds read low",0.981
same,normalized growth,"locus YCL016C, strain dcc1, active compounds read low",0.943
same,normalized growth,"locus YCL029C, strain bik1, active compounds read low",0.664 (active)
same,normalized growth,"locus YCL069W, strain vba3, active compounds read low",0.959
same,normalized growth,"locus YCR088W, strain abp1, active compounds read low",0.954
same,normalized growth,"locus YDL005C, strain med2, active compounds read low",0.99
same,normalized growth,"locus YDL035C, strain GPR1, active compounds read low",0.703 (active)
same,normalized growth,"locus YDL040C, strain nat1, active compounds read low",0.969
same,normalized growth,"locus YDL074C, strain BRE1, active compounds read low",0.822
same,normalized growth,"locus YDL101C, strain DUN1, active compounds read low",0.93
same,normalized growth,"locus YDL134C, strain PPH21, active compounds read low",0.776 (active)
same,normalized growth,"locus YDL185W, strain tfp1, active compounds read low",0.853 (active)
same,normalized growth,"locus YDL192W, strain arf1, active compounds read low",0.922
same,normalized growth,"locus YDR001C, strain nth1, active compounds read low",0.953
same,normalized growth,"locus YDR069C, strain doa4, active compounds read low",0.974
same,normalized growth,"locus YDR101C, strain arx1, active compounds read low",0.886 (active)
same,normalized growth,"locus YDR137W, strain rgp1, active compounds read low",0.997
same,normalized growth,"locus YDR159W, strain sac3, active compounds read low",1.02
same,normalized growth,"locus YDR162C, strain NBP2, active compounds read low",0.706 (active)
same,normalized growth,"locus YDR195W, strain ref2",1.04
same,normalized growth,"locus YDR297W, strain sur2, active compounds read low",0.954
same,normalized growth,"locus YDR318W, strain mcm21, active compounds read low",0.885 (active)
same,normalized growth,"locus YDR334W, strain swr1, active compounds read low",0.957
same,normalized growth,"locus YDR335W, strain msn5, active compounds read low",0.983
same,normalized growth,"locus YDR388W, active compounds read low",0.859 (active)
same,normalized growth,"locus YDR392W, strain spt3, active compounds read low",0.965
same,normalized growth,"locus YDR502C, strain sam2, active compounds read low",0.801 (active)
same,normalized growth,"locus YEL003W, strain gim4, active compounds read low",0.956
same,normalized growth,"locus YEL037C, strain rad23, active compounds read low",0.965
same,normalized growth,"locus YEL061C, strain CIN8 (second series), active compounds read low",0.946
same,normalized growth,"locus YEL061C, strain CIN8, active compounds read low",0.766 (active)
same,normalized growth,"locus YER015W, strain faa2, active compounds read low",0.97
same,normalized growth,"locus YER016W, strain bim1, active compounds read low",0.953
same,normalized growth,"locus YER110C, active compounds read low",0.967
same,normalized growth,"locus YER111C, strain swi4, active compounds read low",0.939
same,normalized growth,"locus YER155C, strain BEM2 (second series), active compounds read low",0.939
same,normalized growth,"locus YER155C, strain BEM2, active compounds read low",0.937
same,normalized growth,"locus YER167W, strain BCK2, active compounds read low",0.756 (active)
same,normalized growth,"locus YFR010W, strain ubp6, active compounds read low",0.97
same,normalized growth,"locus YGL078C, strain dbp3, active compounds read low",0.898 (active)
same,normalized growth,"locus YGL086W, strain mad1, active compounds read low",0.856 (active)
same,normalized growth,"locus YGL167C, strain pmr1, active compounds read low",0.986
same,normalized growth,"locus YGL173C, strain kem1, active compounds read low",0.96
same,normalized growth,"locus YGL227W, strain vid30, active compounds read low",0.975
same,normalized growth,"locus YGL240W, strain doc1, active compounds read low",1.01
same,normalized growth,"locus YGL248W, strain PDE1, active compounds read low",0.845 (active)
same,normalized growth,"locus YGL253W, strain hxk2, active compounds read low",0.94
same,normalized growth,"locus YGR135W, strain pre9, active compounds read low",0.872 (active)
same,normalized growth,"locus YGR252W, strain gcn5, active compounds read low",0.94
same,normalized growth,"locus YHR013C, strain ard1, active compounds read low",0.988
same,normalized growth,"locus YHR027C, strain rpn1, active compounds read low",0.954
same,normalized growth,"locus YHR030C, strain SLT2, active compounds read low",0.906 (active) and 0.85 (active)
same,normalized growth,"locus YHR079C, strain IRE1 (second series), active compounds read low",0.857 (active)
same,normalized growth,"locus YHR079C, strain IRE1, active compounds read low",0.832 (active)
same,normalized growth,"locus YHR094C, strain hxt1, active compounds read low",0.925
same,normalized growth,"locus YHR129C, strain ARP1, active compounds read low",0.895 (active)
same,normalized growth,"locus YHR142W, strain chs7, active compounds read low",0.974
same,normalized growth,"locus YHR200W, strain rpn10, active compounds read low",0.864 (active)
same,normalized growth,"locus YIL066C, strain RNR3, active compounds read low",0.827 (active)
same,normalized growth,"locus YIL073C, strain SPO22, active compounds read low",0.662 (active)
same,normalized growth,"locus YIL125W, strain kgd1, active compounds read low",0.88 (active)
same,normalized growth,"locus YIR030C, strain dcg1, active compounds read low",0.889 (active)
same,normalized growth,"locus YJL092W, strain hpr5, active compounds read low",0.946
same,normalized growth,"locus YJL095W, strain BCK1 (second series), active compounds read low",0.979
same,normalized growth,"locus YJL095W, strain BCK1, active compounds read low",0.79 (active) and 0.852 (active)
same,normalized growth,"locus YJL115W, strain asf1, active compounds read low",0.926
same,normalized growth,"locus YJL129C, strain trk1, active compounds read low",1.08
same,normalized growth,"locus YJL134W, strain LCB3, active compounds read low",0.924 (active)
same,normalized growth,"locus YJL154C, strain vps35, active compounds read low",0.949
same,normalized growth,"locus YJL164C, strain tpk1, active compounds read low",0.963
same,normalized growth,"locus YJL166W, strain qcr8, active compounds read low",0.993
same,normalized growth,"locus YJL168C, strain set2, active compounds read low",0.915 (active)
same,normalized growth,"locus YJL187C, strain SWE1 (second series), active compounds read low",0.819 (active)
same,normalized growth,"locus YJL187C, strain SWE1, active compounds read low",0.995
same,normalized growth,"locus YJR043C, strain POL32, active compounds read low",0.687 (active)
same,normalized growth,"locus YJR066W, strain TOR1, active compounds read low",0.773 (active)
